TSHR antagonist: antagonists of human thyroid stimulating hormone receptor | 0.2% of 330,000 active | activity change, negative = inhibition, % at 11.5 µM | P16473 | TSHR-expressing cells, TSH-stimulated cAMP HTRF, 2 h; stronger effect = lower value;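 active = activity change below a set negative limit, meaning inhibition stronger than a set level, cut at about -70% in these data; inconclusive = activity change between two set negative limits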
Target sequence (P16473 whole entry, looked up): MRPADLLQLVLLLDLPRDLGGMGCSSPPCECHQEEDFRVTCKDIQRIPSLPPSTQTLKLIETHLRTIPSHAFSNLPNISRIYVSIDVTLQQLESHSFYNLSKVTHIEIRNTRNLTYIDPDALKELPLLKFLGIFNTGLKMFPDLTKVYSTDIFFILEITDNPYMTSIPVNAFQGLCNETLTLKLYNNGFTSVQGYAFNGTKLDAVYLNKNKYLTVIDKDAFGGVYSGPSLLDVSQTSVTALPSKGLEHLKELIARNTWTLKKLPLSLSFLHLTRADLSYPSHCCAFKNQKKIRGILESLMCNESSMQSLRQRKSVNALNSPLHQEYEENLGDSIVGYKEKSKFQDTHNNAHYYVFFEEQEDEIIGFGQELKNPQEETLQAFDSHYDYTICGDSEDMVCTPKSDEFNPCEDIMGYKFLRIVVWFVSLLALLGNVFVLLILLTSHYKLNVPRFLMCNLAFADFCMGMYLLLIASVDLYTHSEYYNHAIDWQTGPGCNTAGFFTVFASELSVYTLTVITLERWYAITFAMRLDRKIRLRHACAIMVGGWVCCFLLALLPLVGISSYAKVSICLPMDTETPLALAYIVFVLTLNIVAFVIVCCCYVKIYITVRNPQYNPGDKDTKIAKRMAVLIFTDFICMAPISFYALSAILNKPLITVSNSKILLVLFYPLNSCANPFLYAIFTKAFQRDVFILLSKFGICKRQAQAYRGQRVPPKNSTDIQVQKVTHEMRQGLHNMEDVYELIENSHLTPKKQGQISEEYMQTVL
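Cell-based HTRF cAMP assay; TSHR cells + compound, TSH EC80 (4nM final), 2 h, 37 deg C. Lysis with anti-cAMP cryptate and cAMP-d2, 30 min RT, read 665/620 nm.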
HEK293 tox: cytotoxicity in counter-screen for GLP-1R inverse agonists; HEK293 cAMP-luciferase reporter cells, luminescence, 24 h; Potency, µM (highest dose often 38.3 µM), hits mostly inhibitors; 0.13% of 410,000 active; AID 624418;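 note: loss of luciferase light is scored as toxicity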
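MLSMR compounds, 24 hr on cells at 37 deg C/5% CO2; luminescence after luciferase reagent (12 min RT). Inhibition counted as the undesired cytotoxic outcome.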
PTHR1 agonist: PTHR1 (human) receptor agonism | Potency, µM (top dose mostly 115 µM), actives largely listed as activators | 0.075% of 410,000 active | AID 743266 | HEK293 GP2 PTHR1 cells, GloSensor cAMP luminescence, 1 h; note: nearly all actives have a fitted effect of over 55% in size
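HEK-293-derived GP2 cells expressing PTHR1 and a GloSensor cAMP reporter, 3,000/well, plated overnight, given luciferin plus IBMX (each 0.5 mM as added) for 1 h at 37 °C, then compound for 1 h at 37 °C. Luminescence was read after 15 min at room temperature.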
RXFP1 antagonist: antagonists of human relaxin receptor RXFP1; 0.59% of 350,000 active; Q9HBX9; activity change, negative = inhibition, % at 57.5 µM; HEK293-RXFP1, relaxin-stimulated cAMP HTRF, 30 min; stronger effect = lower value;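 active = activity change of -60% or lower, but not beyond a set lower limit; inconclusive = change between -60% and -40%, or beyond the set limit; inactive = change above -40%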
RXFP1 ag: RXFP1 (human) receptor agonism | Q9HBX9 | HEK293T-RXFP1 cAMP TR-FRET, 30 min; response scale: percent of porcine relaxin response, buffer zero | Potency, µM (doses to about 57.5 µM), usual class: activators | 0.3% of 370,000 active | AID 2676; note: nearly all actives have a fitted effect of over 60% in size
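Agonist response is measured as cAMP accumulation in an RXFP1-transfected HEK293T line under PDE4 inhibition. Values are scaled between buffer-only and 29 nM porcine relaxin, and EC50s come from standard Hill equation fits.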
NPSR antagonist: antagonists of human neuropeptide S receptor cAMP signaling. Potency, µM (top dose mostly 38.3 µM), usual class: inhibitors. Q6W5P4. 1% of 220,000 active. CHO-NPSR cells, cAMP TR-FRET, antagonist mode. AID 1461; note: nearly all actives have a fitted effect of over 50% in size
A number is an active result; 0 = inactive; ? = inconclusive; - = not tested or not shown; [ ] = remark or other dose. Only a selection was taken, and hits are over-represented in it overall. Unless noted, calls come from the whole dose curve; as a rule, active = well fitted curve in the direction sought with a large enough effect; inconclusive = small, poorly fitted or top-dose-only effect, or another doubt; inactive = no such curve, though single readings can be large; an effect the other way counts as inactive or inconclusive.

SMILES | TSHR antagonist | HEK293 tox | PTHR1 agonist | RXFP1 antagonist | RXFP1 ag | NPSR antagonist
Cc1cccc(-c2cc3nc(C)c(C)c(NCCCn4ccnc4)n3n2)c1 | 0 | 0 | 0 | -98 | 0 | 0
Cc1cccc(C)c1Nc1c(-c2ccccc2F)nc2cccc(C)n12 | - | 0 | 0 | -100 | 0 | -
C/C(=N\NC(=O)c1c(C)nc2ccccn12)c1ccc(N2CCOCC2)cc1 | 0 | 0 | 0 | 0 | 14µM | 0
COc1cc(/C=C2/CCCC(C(=O)C(F)(F)F)=C2O)ccc1O | 0 | 0 | 0 | 0 | 0 | 0
C[C@H](NC(=O)OC(C)(C)C)c1nnc(SCc2c(F)cccc2Cl)o1 | - | 0 | 0 | - | 0 | -
CS(=O)(=O)c1nc(-c2ccc(Br)cc2)cc(-c2ccccc2)c1C#N | ? | ? | 0 | 0 | 0 | 7.9µM
CC1=C(c2ccc(Cl)cc2)S(=O)(=O)N=C1N1CCN(c2cccc(C)c2)C(C)C1 (stereo not drawn) | - | 0 | 0 | 0 | 0 | -
COC(=O)C1CCCN1S(=O)(=O)c1ccc([N+](=O)[O-])cc1 (stereo not drawn) | 0 | 0 | 0 | 0 | 0 | -
CCOc1cc(N2CCOCC2)c(OCC)cc1NC(=O)c1cc(S(=O)(=O)N2CCOCC2)ccc1C | -82 | 0 | 0 | 0 | - | -
C=CCn1c(=O)n([C@@H]2O[C@H](CO)[C@@H](O)[C@H]2O)c2nc(N)[nH]c(=O)c21 | - | - | - | 0 | - | -
CC(C)C(=O)NC(=O)COC(=O)/C=C/c1cccs1 | 0 | 0 | 0 | 0 | 0 | 0
COc1ccc(C(=O)Nc2ccc(-n3nncc3-c3ccc(OC)c(OC)c3)cc2)cc1 | - | 0 | 0 | 0 | 0 | -
O=C(O)C1CCC1 | - | - | - | 0 | - | -
COc1ccc(-c2nc(-c3cccs3)c(-c3cccs3)[nH]2)cc1O | 0 | ? | 0 | 0 | 0 | 10µM
O=C(COC(=O)c1cccc(Br)c1)NCCNC(=O)COC(=O)c1cccc(Br)c1 | 0 | 0 | 0 | 0 | 0 | -
CCn1c(=S)sc2c(=O)n(CC(=O)Nc3ccccc3OC)c(C)nc21 | -134 | 0 | 0 | 0 | 0 | -
COc1cc(C(=O)NCC(=O)N2CCN(S(=O)(=O)c3ccccc3)CC2)cc(OC)c1OC | 0 | 0 | 0 | -64 | 0 | -
COc1cc([N+](=O)[O-])ccc1NC(=O)NCc1cccnc1 | -76 | 0 | 0 | 0 | 0 | -
CCOC(=O)/C=C1/SCC(=O)N1CC(=O)Nc1ccc2c(c1)CCC2 | - | 0 | 0 | 0 | - | -
O=c1c(S(=O)(=O)c2ccccc2)cn(Cc2ccc(F)cc2)c2cc(N3CCOCC3)c(F)cc12 | - | 0 | 0 | 0 | 0 | -
CC1CN(CCOc2cccc(Oc3ccccc3)c2)CC(C)O1 (stereo not drawn) | 0 | 0 | 0 | 0 | 0 | -
C=CC(=O)Nc1cc2c(Nc3ccc(F)c(Cl)c3)ncnc2cc1OCCCN1CCOCC1 | - | - | - | 0 | - | -
CC(C)c1nc2ccc(C(=O)Nc3ccccc3F)cc2o1 | - | 0 | 0 | 0 | 0 | -
Cc1ccc(S(=O)(=O)c2c(C(=O)c3ccccc3)cnc3cc4c(cc23)OCCO4)cc1 | -83 | 0 | 0 | 0 | 0 | ?
O=C(Oc1cccc2cccnc12)c1cccc(N2C(=O)C3C4CCC(C4)C3C2=O)c1 (stereo not drawn) | 0 | 2.5µM | 0 | 0 | 0 | 0
SMILES | TSHR antagonist | HEK293 tox | PTHR1 agonist | RXFP1 antagonist | RXFP1 ag | NPSR antagonist
COc1ccc(Cn2nnnc2C(C(C)C)N2CCN(c3ccccc3OC)CC2)cc1 (stereo not drawn) | -86 | 0 | 0 | 0 | 0 | 0
COc1ccc(C(=O)N(Cc2cc(OC)c(OC)c(OC)c2)C2CCS(=O)(=O)C2)cc1Cl (stereo not drawn) | - | 0 | 0 | 0 | 0 | -
COC(=O)c1sc(N2C(=O)C(O)=C(C(=O)c3ccc(C)o3)C2c2cccs2)nc1C (stereo not drawn) | 0 | 0 | 0 | 0 | 13µM | -
CC(C(=O)Nc1ccccn1)N1C(=O)c2ccccc2S1(=O)=O (stereo not drawn) | 0 | 0 | 0 | 0 | 0 | -
O=C(Nc1ccc(Br)cc1)C1CCCN(S(=O)(=O)c2ccc(Br)s2)C1 (stereo not drawn) | - | 0 | 0 | 0 | 0 | -
COC(=O)c1cc(Cl)ccc1OC | - | - | - | 0 | - | -
S=c1nc(SCc2ccccc2)[nH]c2ccccc12 | 0 | 0 | 0 | 0 | 28.2µM | 10µM
CCOC(=O)c1c(-c2ccc(C)s2)csc1NC(=O)c1ccco1 | 0 | - | - | - | 0 | 7.9µM
CCOc1cc(CNCCO)cc(Br)c1OCc1ccccc1 | 0 | 0 | 0 | 0 | 0 | 0
Cc1cccc(-n2c(N)cc(=O)nc2SCC(=O)Nc2ccc(F)cc2)c1C | - | 0 | 0 | 0 | 0 | -
CCOC(=O)c1ccc(Nc2nnc(C)c3ccccc23)cc1 | 0 | 0 | 0 | 0 | ? | 0
CC(NCC(O)COCCC12CC3CC(CC(C3)C1)C2)c1ccccc1 (stereo not drawn) | 0 | ? | 0 | -62 | 0 | 0
O=C(CSc1ncc2c(n1)-c1ccccc1N(Cc1ccc(F)cc1)S2(=O)=O)NCCc1ccccc1 | - | 0 | 0 | 0 | ? | -
Cn1cccc1/C=C1\CC(C(C)(C)C)C/C(=C\c2cccn2C)C1=O (stereo not drawn) | 0 | 0 | 0 | 0 | 0 | 10µM
Cc1c(C(=O)N2CCCCCC2)c(S(=O)(=O)NCc2ccccc2)c(C)n1C | - | 0 | 0 | 0 | 0 | -
Cc1ccc(C)c(N2CCN(S(=O)(=O)c3ccc4c(c3)CC(C)N4C(=O)C3CC3)CC2)c1 (stereo not drawn) | -77 | 0 | 0 | 0 | 0 | -
CCc1ccc(CN2CCCC(C(=O)Nc3ccccc3-c3ccc(OC)cc3)C2)o1 (stereo not drawn) | 0 | ? | 0 | -77.1 | 0 | -
CC1CN(CCCCOc2cccc(Oc3ccccc3)c2)CC(C)O1 (stereo not drawn) | 0 | 0[7.66 µM] | 0 | -64 | 0 | 0
O=C(Oc1cccc2cccnc12)c1cccc(-n2cnnn2)c1 | 0 | 0 | 0 | 0 | 0 | 0
Cc1ccc(SCC(=O)NCc2ccccc2C)cc1 | -122.1 | 0 | 0 | 0 | 0 | -
COc1ccc(OC)c(-c2c3c([nH]c(=S)c2C#N)CCCC3)c1 | 0 | 0 | 0 | 0 | 0 | 0
O=C1c2cccc3c([N+](=O)[O-])ccc(c23)C(=O)N1Cc1cccnc1 | 0 | 0 | 0 | -77.4 | 0 | 0
COc1ccc(NC(=O)/C(Cl)=C(/Cl)S(=O)Cc2ccccc2)cn1 (stereo not drawn) | 0 | 2.8µM | 0 | -72 | 0 | 1.3µM
Cc1cc(C(C)(C)C)oc1C(=O)N(CC(=O)NC1CCCC1)Cc1ccccc1Cl | 0 | 0 | 0 | 0 | 0 | 7.9µM
